Test results from PubChem BioAssay AID2732 (Emory University Molecular Libraries Screening Center, 2010).
The campaign covered roughly 220,000 compounds. About 8,200 (3.7%) were called active. For the sample, actives were picked, then their nearest neighbours and some compounds at random. Values without a mark were called inactive.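 How the source made its calls: active means compounds that reduced the stress-induced luciferase reporter signal by more than about 70% of percent inhibition (limit read from the data); inactive means the rest.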

Assay: blockers of ER-stress CHOP reporter expression – cell-based, unfolded protein response, luciferase reporter, primary screen (AID 2732);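 further: 0% = tunicamycin plus vehicle and 100% = wells without tunicamycin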
Details: CHO-K1 CHOP-promoter luciferase, tunicamycin-induced, 15-18 h; at 10 µM; active compounds read high

Row | SMILES | inhibition
1 | CCC1(C)CC(CCNCc2ccc(N(C)C)cc2)(c2ccc(F)cc2)CCO1 (stereo not given) | 8.31%
2 | CCC(=NCCCO)c1c(O)n(-c2ccc(OC)cc2)c(=O)[nH]c1=O | 14.6%
3 | CCCCCCN=C(CC)c1c(O)n(CCCC)c(=O)[nH]c1=O | 106% (active)
4 | COc1ccc(NC(=O)c2cn(CCC#N)nc2-c2ccc([N+](=O)[O-])cc2)cc1 | -2.78%
5 | O=c1[nH]c(=O)n(CCc2ccc(F)cc2)c(O)c1/C=N/N1CCCCC1 | 3.76%
6 | O=c1[nH]c(=O)n(CCc2ccccc2)c(O)c1/C=N/N1CCOCC1 | -18.4%
7 | CC1(C)Cc2c(C#N)c(N3CCNCC3)nc(-c3ccco3)c2CS1 | 3.49%
8 | CC(=O)c1c(O)c(C)c(O)c(Cc2c(O)c3c(c(C(=O)/C=C/c4ccccc4)c2O)OC(C)(C)C=C3)c1O | -9.85%
9 | O=C(O)COc1ccccc1/C=C1\C(=O)NC(=O)N(CCC2=CCCCC2)C1=O | -7.81%
10 | O=C(CSC1c2ccccc2-c2ccccc21)N/N=C/c1ccccc1 | 97.3% (active)
11 | O=C(COC(=O)c1ccccc1)Nc1ccc(Cl)cc1C(=O)c1ccccc1 | 80.1% (active)
12 | Cn1c(O)c(C(=Nc2ccc(F)cc2)c2ccccc2)c(=O)n(C)c1=O | 2.66%
13 | CCCCCn1c(=O)c(C(=O)Nc2c(C)n(C)n(-c3ccccc3)c2=O)c(O)c2ccccc21 | 89.7% (active)
14 | COc1ccc(NC(=O)N2CCC3(CC2)OCCO3)c(OC)c1 | 18.7%
15 | CCOP(=O)(OCC)C(O)c1ccc(OC)cc1OC (stereo not given) | 1.95%
16 | Cc1ccc(CN2CCCC(C(=O)c3ccc4c(c3)OCO4)C2)cc1C (stereo not given) | -2.37%
17 | CCC(=O)CC(c1ccc([N+](=O)[O-])cc1)c1c(O)c2ccccc2oc1=O (stereo not given) | -16.6%
18 | Cc1ccnc(-n2c(C)cc(/C=C3\C(=O)NC(=S)N(C)C3=O)c2C)c1 | -16.7%
19 | CC(c1ccccc1)(c1ccccc1)c1ccncc1 | 34.4%
20 | Cc1ccc(-n2c(-c3ccc([N+](=O)[O-])cc3)nc3ccccc3c2=O)cc1 | -10.7%
